Inhibition data for 103 compounds are collected here from PubChem BioAssay AID1347056 (Sanford-Burnham Center for Chemical Genomics, 2019).

Hit rate of the full screen: of about 360,000 compounds, about 3,600 (1%) were called active. What follows is part of a selection rich in actives, with near analogues and random picks from the rest. Unmarked numbers belong to inactive results.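 Rule for the calls: active = compounds whose plate-normalised and pattern-corrected inhibition of the luciferase reporter signal at the single screening dose is 50% or more; inactive = the rest.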

This assay can be described thus: inhibitors of TROY-driven NF-kB signaling, primary screen, Q293 LMP1-TROYcd cells, NF-kB luciferase, uHTS (AID 1347056). The following applies: Q293 LMP1-TROYcd NF-kB luciferase reporter, 4 h; at 10 µM; active compounds read high.
Take `CCC(CC)C(=O)Nc1ccc(S(=O)(=O)Nc2nccs2)cc1`: the inhibition is -15.5%.

`N#Cc1c(-c2ccccc2)nc(SCc2cccc(C(F)(F)F)c2)[nH]c1=O`: the inhibition is 41.2%.

Regarding `COc1ccc(NC(=O)C2C3CCC(O3)C2C(=O)O)cc1OC` (stereo not drawn), the inhibition was 8.24%.

With `O=C1c2ccccc2C(=O)N1CCC#Cc1ccc2cc(C3(O)CCCCC3)oc(=O)c2c1`, the inhibition is 64.8% (active).

Regarding `O=C(NCCOc1ccccc1F)Nc1ccc(Br)cc1`, the inhibition is -33.8%.

Take `CCCCC(=O)Nc1c2c(nn1-c1ccc([N+](=O)[O-])cc1)CS(=O)(=O)C2`: the inhibition is -5.93%.

`CC(Sc1nncn1C)C(=O)Nc1ccccc1-c1ccccc1` (stereo not drawn): the inhibition was -16.4%.

Consider `CN1c2ccc([N+](=O)[O-])cc2C(C)(C)C12C=Cc1cc(C(=O)O)ccc1O2` (stereo not drawn), for which the inhibition is 4.3%.

As to `Cc1cccnc1C(NC(=O)C1CCN(Cc2ccc(Cl)c(Cl)c2)CC1)c1ccc(Cl)cc1` (stereo not drawn), the inhibition is 4.08%.

On to `CC(=O)Nc1cccc(C(=O)OCC(=O)NCc2cc(C)c(O)c(C)c2)c1`, for which the inhibition is -29%.

Consider `CNc1cc(-c2c(OC)cccc2OC)ncn1`, for which the inhibition was -15.5%.

Consider `O=C(Nc1ccc(Cl)c(C(F)(F)F)c1)C1Cc2c(-c3ccccc3Oc3ccccc3)ccnc2O1` (stereo not drawn), for which the inhibition was 16.3%.

With `O=C(NN=Cc1ccc2c(c1)CCC2)c1ccccc1O`, the inhibition is -55%.

Turning to `O=C(O)C1C2C=CC(C2)C1C(=O)N1CCN(CCO)CC1` (stereo not drawn), the inhibition was -8.15%.

In the case of `Cc1ccc2oc(=O)c3cnn(CC(=O)N4CCCCCC4)c3c2c1`, the inhibition was 6.16%.

Turning to `CC(=O)Nc1ccc(NC(=O)C(C)OC(=O)c2ccccc2C(=O)c2ccc(Cl)c([N+](=O)[O-])c2)cc1` (stereo not drawn), the inhibition was 51% (active).

With `CCOC(=O)CN(C)S(=O)(=O)c1ccc(-c2cc(C(=O)OC)sc2C(F)(F)F)cc1`, the inhibition is 87.2% (active).

With `O=S1(=O)CC(NCc2ccccc2)C(Nc2ccc(Cl)cc2)C1` (stereo not drawn), the inhibition was 57% (active).

With `CN1OC[C@@H]2CN(S(=O)(=O)c3cccc(C(F)(F)F)c3)[C@H](c3ccc(-c4cc5ccccc5o4)cc3)C[C@@H]21`, the inhibition was 64.2% (active).

For `COc1ccccc1CNc1nc(Nc2ccccc2Cl)c2sccc2n1`, the inhibition was 42.1%.

Turning to `CN(Cc1cn(Cc2ccc(C(F)(F)F)cc2)nn1)C1CN(Cc2cn(Cc3ccc(C(F)(F)F)cc3)nn2)S(=O)(=O)C1` (stereo not drawn), the inhibition is 14.4%.

On to `O=C(CN1C(=O)c2ccccc2S1(=O)=O)N1CCc2ccccc21`, for which the inhibition was 89.1% (active).

Take `Cc1ccc(-c2csc(NC(=O)Cn3[nH]c(=O)c4ccccc4c3=O)n2)cc1`: the inhibition is 55.9% (active).

As for `COc1cccc(OCC(=O)NCCS(=O)(=O)N2CCN(c3ccccc3)CC2)c1`, the inhibition was 17.7%.

Consider `O=C(Nc1cc(C(F)(F)F)ccc1Cl)c1cc2nc3c(c(C(F)(F)F)n2n1)CCCC3`, for which the inhibition was 79% (active).

`CCCNC(=O)c1c(Cl)cnn1-c1ccc(C)cc1`: the inhibition is -51.1%.

`O=C(Nc1ccc2c(c1)OCCO2)c1ccc(Cl)c(S(=O)(=O)N2CCCCC2)c1`: the inhibition was 54.4% (active).

In the case of `Clc1nc(NC2CCCC2)nc(N2CCOCC2)n1`, the inhibition is 9.54%.

`COc1cc2c(cc1OC)CN(C(=O)c1cc(S(=O)(=O)N3CCCCC3)ccc1Cl)CC2`: the inhibition was -16.5%.

`CC1CCc2c(sc(NC(=O)c3ccc(Cn4cc(Br)cn4)o3)c2C(N)=O)C1` (stereo not drawn): the inhibition was -4.02%.

Turning to `NC(=O)C1(C(N)=O)OC1c1ccc(Cl)cc1Cl` (stereo not drawn), the inhibition is -4.3%.

With `COCCNc1ncnc2c1ncn2[C@H]1CN(Cc2ccc(OC)cc2)C[C@@H](CO)O1`, the inhibition is -16.1%.

Turning to `Cc1cccc(-n2c(=O)c3c(C)c(C)sc3n(CC(N)=O)c2=O)c1`, the inhibition was 2.94%.

Turning to `O=c1c(/C=N/O)coc2ccc(Cl)cc12`, the inhibition was 12.5%.

As for `C=C(C)C1CC=C(C)/C(=N/NC(=O)CCCNc2cccc(C)c2)C1` (stereo not drawn), the inhibition is 5.76%.

In the case of `O=C(O)C1=C[C@H](c2cccs2)C[C@H](OCCCCO)O1`, the inhibition is -7.03%.

As for `CC(=NC1CCN(Cc2ccccc2)CC1)c1c(O)[nH]c(=O)[nH]c1=O`, the inhibition is 26.3%.

With `CCCCN1C(=O)C(=O)N(CC(=O)Nc2cccc(C(C)=O)c2)C1=O`, the inhibition is -16.1%.

Take `Cc1nc(Nc2ccc3c(c2)OCCO3)c2nnn(Cc3ccccc3Cl)c2n1`: the inhibition was 82.3% (active).

As to `Cc1ncc(CO)c(/C=N/NC(=O)c2cccc(S(=O)(=O)N3CCCC3)c2)c1O`, the inhibition is 32.4%.

Consider `Cc1ccc(OCCCC(=O)Nc2ccc3c(c2)OCCO3)cc1`, for which the inhibition is 17.8%.

As to `CN(CCc1ccccn1)C(=O)c1ccc(OC2CCN(CCc3ccccc3)CC2)cc1`, the inhibition is -24%.

Regarding `CC1(C)CC(N2CCN(C(c3ccccc3)c3ccccc3)CC2)=CC(=[N+]2CCCCC2)C1`, the inhibition is 58.6% (active).

Consider `Cc1ccc(CCN2CC(C(=O)O)CC2=O)cc1` (stereo not drawn), for which the inhibition is -21.4%.

Regarding `O=C(Nc1nnc(COc2ccccc2)s1)Nc1ccccc1F`, the inhibition is -7.72%.

For the compound `Oc1cccc2ccc(/C=C/c3ccc(Br)s3)nc12`, the inhibition was 45.8%.

`O=C1C=CC(=O)N1c1ccc(N2CCCCC2)cc1`: the inhibition is -3%.

With `COc1cccc(NC(=O)Nc2ccc(F)cc2)c1`, the inhibition is -52.4%.

For `C=CCC(NCc1ccco1)c1ccc(OC)cc1` (stereo not drawn), the inhibition is 14.2%.

Consider `Cc1ccsc1C(=O)OCC(=O)NCCc1ccccc1`, for which the inhibition is -56.3%.

For the compound `O=C(CNC(=O)c1ccccc1)NCC(=O)OCc1ccc(Cl)cc1`, the inhibition was 17.5%.

Consider `Cc1ccc2c(C)c(C(=O)N(C)CCC3CCCCO3)oc2c1C` (stereo not drawn), for which the inhibition is -35.3%.

Regarding `CC1COc2ccccc2N1C(=O)c1cccnc1Cl` (stereo not drawn), the inhibition is 8%.

Turning to `COc1ccc(S(=O)(=O)N2CCN(C)CC2)c(C)c1`, the inhibition was -7.28%.

As to `CCOC(=O)[C@]12CCC=C1N(CCC1=CCCCC1)C(=O)[C@H](CC(=O)NCc1ccc(C)o1)C2`, the inhibition is -3.05%.

For the compound `O=C(CNC(=O)OCc1ccccc1)Oc1cc2oc(=O)cc(-c3ccccc3)c2cc1Cl`, the inhibition was 50.4% (active).

Take `O=[N+]([O-])/C(N=Nc1ccccc1)=N\Nc1ccccc1`: the inhibition is -1.58%.

Take `CC1=C(C)CC(C(=O)NNC(=O)c2csc3c2CCC(C(C)(C)C)C3)C(C(=O)O)C1` (stereo not drawn): the inhibition is -0.5%.

Regarding `O=C(NC(=S)Nc1cc(C(F)(F)F)ccc1N1CCOCC1)c1ccc(-c2cccc(Cl)c2)o1`, the inhibition is -13.2%.

`C#CCNC(=O)[C@H](Cc1ccc(C(=O)c2ccccc2)cc1)NC(=O)OC(C)(C)C`: the inhibition was 5.88%.

Consider `O=C(NC1=CC(=O)c2ccccc2C1=O)c1ccccc1`, for which the inhibition was 63.7% (active).

For `CCCc1cc(=O)[nH]c2nnc(SCC(=O)Nc3nnc(SCC)s3)n12`, the inhibition is -11.1%.

As for `N#Cc1ccccc1NC(=O)COc1c(Br)cc(Br)c2cccnc12`, the inhibition was 4.34%.

On to `O=C(COc1ccc2c3c(c(=O)oc2c1)CCC3)NC1CCCCC1`, for which the inhibition is -1.91%.

On to `COc1ccc(NC(=S)SC)cc1OC`, for which the inhibition is 55.6% (active).

For the compound `N#CCSc1nc2c(c(=O)n1Cc1ccccc1)C1(CCCC1)Cc1ccccc1-2`, the inhibition was 3.7%.

For `Cc1ccc2nc(SCc3nnc(-c4ccccc4[N+](=O)[O-])o3)c(C#N)cc2c1`, the inhibition is 2.86%.

On to `COc1cc2cc(C(=O)N/N=C/c3cccc(OC)c3OC)[nH]c2cc1OC`, for which the inhibition is 69.2% (active).

Consider `CCN(CCCNC(=O)CCn1c(=O)[nH]c2ccsc2c1=O)c1ccccc1`, for which the inhibition was 0.42%.

On to `CN(Cc1ccc(F)cc1)C(=O)CN1C(=O)c2ccccc2S1(=O)=O`, for which the inhibition was -51.1%.

In the case of `CCNS(=O)(=O)c1ccc(CCC(=O)N2CCN(c3cc(Cl)ccc3C)CC2)cc1`, the inhibition was 26.1%.

For the compound `O=C(Nc1cccc(S(=O)(=O)Nc2ccc(Cl)cc2)c1)c1ccc2c(c1)OCCO2`, the inhibition was 56.2% (active).

As to `COC(=O)C1=C(C)N=C2SC(C)C(=O)N2C1/C=C/c1ccccc1` (stereo not drawn), the inhibition was 0.14%.

As to `CC1CN(C(=S)SCC(=O)c2ccccc2)CC(C)O1` (stereo not drawn), the inhibition is -38.2%.

`Cc1noc(C)c1C(=O)NCC1COc2ccccc2O1` (stereo not drawn): the inhibition was 7.74%.

For the compound `O=C(Oc1ccc(-c2nnco2)cc1)c1ccc(F)c(S(=O)(=O)N2CCOCC2)c1`, the inhibition was 40.2%.

Regarding `COc1ccc(-c2noc(CNC(=O)C(C)Oc3ccccc3)n2)cc1` (stereo not drawn), the inhibition was -22.8%.

For the compound `O=C(O)c1cc(S(=O)(=O)N2CCCCCC2)c(Cl)cc1Cl`, the inhibition is 0.33%.

In the case of `O=c1[nH][nH]c(C(F)(F)F)c1C=NCc1ccccc1Cl`, the inhibition was -4.3%.

`CN(c1ccccc1)S(=O)(=O)c1ccc(Cl)c(C(=O)OCC(N)=O)c1`: the inhibition was -2.16%.

As for `COc1ccc(CNS(=O)(=O)c2ccc(-c3cnc(C4CC4)o3)cc2)cc1`, the inhibition was 26%.

Consider `CC(=O)Nc1cncc(-c2ccccc2CO)n1`, for which the inhibition was -15.3%.

With `Cc1cccc(NC(=S)NCc2ccc3[nH]c4c(c3c2)CCCC4)c1`, the inhibition was 63.8% (active).

In the case of `COc1ccccc1C(=O)NC(=S)NC12CC3CC(CC(C3)C1)C2`, the inhibition was 14.8%.

For the compound `O=C(O)c1ccc(Cn2cnc3c(=S)nc[nH]c32)cc1`, the inhibition was 12.2%.

As to `COCCN1C(=O)c2oc3c(C)cc(C)cc3c(=O)c2C1c1cccc(O)c1` (stereo not drawn), the inhibition was 1.51%.

Regarding `O=C(c1noc2c1CCCC2)N1CCc2ccccc2C1`, the inhibition is -14.7%.

Consider `COc1ccc(CNC(=O)CN(Cc2ccc(Cl)cc2)S(C)(=O)=O)cc1`, for which the inhibition was 6.51%.

Regarding `O=C(O)CN1c2cccc3cccc(c23)S1(=O)=O`, the inhibition is 18%.

Take `COc1cccc(/C=C(/CC(=O)Nc2ccc(N3CCOCC3)cc2)c2nc3ccccc3s2)c1`: the inhibition is 54.8% (active).

Regarding `O=C(NCCN1CCOCC1)/C(=C/c1ccc(F)cc1)NC(=O)c1ccccc1`, the inhibition was -11.7%.

As to `COc1ccccc1N(C)S(=O)(=O)c1ccc(Cl)c(C(=O)Nc2ccncc2)c1`, the inhibition was -12.4%.

`Cc1cccc(OC(C)C(=O)N2CCc3ccccc3C2)c1` (stereo not drawn): the inhibition was -6.07%.

With `COc1cccc(NC(=O)c2ccc3c(SCC(=O)O)c4c(nc3c2)CCCC4)c1`, the inhibition was -30.4%.

On to `CC(=O)c1ccc(N2CCN(S(=O)(=O)c3ccc4c(c3)CC(=O)N4C)CC2)cc1`, for which the inhibition was -27.6%.

As to `CCC1=[N+]([O-])C(C)(/C(C)=N\O)N(O)C1(C)C` (stereo not drawn), the inhibition was -4.1%.

In the case of `CCCCCc1c(Cc2ccccc2)ncn1CCc1ccccc1OC`, the inhibition was 49.9%.

Consider `Cc1ccc(NC(=O)C2CCCN(S(=O)(=O)c3c(C)noc3C)C2)c(C)c1` (stereo not drawn), for which the inhibition is -7.46%.

As for `Cc1noc(C)c1COc1cccc(C(=O)Nc2cccnc2)c1`, the inhibition was 11.8%.

As for `FC(F)(F)Oc1ccccc1C(c1nnnn1C1CCCCC1)N1CCN(C/C=C/c2ccccc2)CC1` (stereo not drawn), the inhibition was 5.81%.

On to `c1ccc(CNc2ncnc3[nH]ncc23)cc1`, for which the inhibition was 12.9%.

In the case of `Cc1cccc(NC(=O)CSc2nc3[nH]ncc3c(=O)[nH]2)c1`, the inhibition is 80.2% (active).

For the compound `COc1cc(/C=C(/NC(=O)c2ccc(Cl)cc2Cl)C(=O)O)cc(OC)c1OC`, the inhibition was 18.8%.
